Source: PubChem
Shown are actives, neighbours in structure and some others; about 1.3% of the full set was active somewhere.
3CLpro inhibitor – SARS-CoV 3CLpro protease inhibitors, primary screen, biochemical, quenched FRET; Replicase polyprotein 1ab (Severe acute respiratory syndrome coronavirus), P0C6X7; recombinant SARS-CoV 3CLpro, quenched FRET peptide cleavage; inhibition, % at 6 µM; 290,000 compounds, 0.14% hits; AID 1706, 2009; in the data active = inhibition above about 12%
PrPC TRFRET – inhibitors of human cell surface prion protein PrPC, primary screen, cell-based, TR-FRET. Major prion protein (Homo sapiens), P04156. TR-FRET read-out. inhibition, % at 13.8 µM. 370,000 compounds, 0.43% hits. AID 720596, 2013; in the data active = inhibition above about 24%; also: 0% = median of the test wells and 100% = reference compound wells
CCHF vOTU inh – CCHFV vOTU protease inhibitors, primary screen, biochemical, Pep-AMC substrate, fluorescence; Crimean-Congo hemorrhagic fever virus L polyprotein viral ovarian tumor (vOTU) protease …; inhibition, % at 11.5 µM; AID 651958, 2012; 370,000 compounds, 0.55% hits; in the data active = inhibition above about 30%; also: 0% = vehicle wells with enzyme and 100% = no enzyme wells
PrP 5UTR inh – inhibition of PrP 5' UTR reporter expression; inhibition, % (concentration not given with the values); 340,000 compounds, 0.35% hits; cell-based PrP 5' UTR mRNA reporter, plate reader; in the data active = inhibition above about 52%; also: 0 = median of the neutral control wells
PrPC confirm – confirmation of inhibitors of cell surface human prion protein, confirmation, cell-based, TR-FRET | cell surface PrPC level | inhibition, % at 13.8 µM | shares compounds with PrPC TRFRET | 1,500 compounds, 65% hits; in the data active = inhibition above about 25%
LD9 cytotox – cytotoxicity in LD9 cells, cytotoxicity control for cell surface PrPc inhibitor project, cell-based, luminescence, high throughput. shares compounds with PrPC TRFRET. AID 743201, 2013. inhibition, % at 13.8 µM. 1,500 compounds, 29% hits. luminescence viability; in the data active = inhibition above about 9.5%
Numbers without * were called inactive; x = no result shown.

SMILES	3CLpro inhibitor	PrPC TRFRET	CCHF vOTU inh	PrP 5UTR inh	PrPC confirm	LD9 cytotox
O=C(O)c1cc(-c2ccc(Br)s2)nc2ccccc12	6.7	33.5*	-12.3	-16.1	52.8*	-7.0
Cc1cc(NC(=O)CSc2nc(=O)cc(N)n2-c2ccc(C)c(C)c2)no1	-1.5	-1.2	11.5	-26.8	x	x
C=CCC(Nc1ccccc1)c1ccc(OC)c(OC)c1 (stereo unspecified)	2.1	x	x	x	x	x
Cn1nc(C(F)(F)F)c(/C=N/OC(=O)c2ccccc2Cl)c1SCc1ccccc1Cl	-4.1	70.4*	8.9	-18.2	82.4*	-3.2
CCN(CC)S(=O)(=O)c1ccc(C(=O)NCc2ccc3c(c2)cc(C)n3C)cc1	0.6	36.2*	18.1	-17.9	2.3	-2.4
O=C(NNc1ccccc1)C(=O)NNS(=O)(=O)c1ccc(CCCl)cc1	3.7	26.8*	7.2	-20.8	24.1	-3.0
CCCCC(=O)N(C)c1c(CC)nc2c(OCC3CCCCC3)cccn12	x	31.0*	20.6	x	17.6	-8.8
COc1ccc(NC(=O)c2cc(-c3cc(Cl)ccc3OC)n[nH]2)c(OC)c1	x	28.4*	19.7	x	19.1	1.4
CCOC(=O)/C=C/S(=O)(=O)c1ccc(NC(C)=O)cc1	4.6	88.7*	1.9	-20.9	-9.5	98.1*
COc1ccc(NS(=O)(=O)c2csc(C(=O)Nc3ccccc3)c2)cc1	4.5	16.6	1.7	-5.2	x	x
COC(=O)c1ccc(Oc2nc(C)cc(Oc3ccccc3)n2)cc1	3.6	6.5	2.5	-26.5	x	x
CNC(=O)c1c2c(nc3ccc(Br)cc13)CCCC2	5.8	25.2*	-2.6	-2.6	35.1*	-4.1
O=S1(=O)c2c(Oc3cccc4ccccc34)cccc2OC(COCc2ccccc2)CN1C1CCCC1 (stereo unspecified)	x	3.9	1.1	-18.5	x	x
CN(C)S(=O)(=O)c1ccc(N2CCCC2)c(C(=O)Nc2nc3ccccc3s2)c1	5.2	60.5*	-12.0	-35.7	60.9*	-4.9
CC1CCCN(c2ccc(C(=O)Nc3ccc4c(c3)OCO4)cc2[N+](=O)[O-])C1 (stereo unspecified)	-1.9	31.0*	9.3	-12.6	40.3*	8.8
O=C(Nc1ccc(Cl)cn1)c1cc2ccccc2o1	-1.8	-3.7	6.4	-125.4	x	x
CC(C)N1CCC(N2CCN(CCCc3ccccc3)CC2CCO)CC1 (stereo unspecified)	2.8	-7.0	-13.6	-2.6	x	x
CCOc1ccccc1N=C1SCC(C)N1C(=O)C1CCN(c2ncnc3sc(C)c(C)c23)CC1 (stereo unspecified)	x	39.5*	-0.4	-19.2	55.8*	-6.7
CNc1ncc(C(=O)c2ccccc2)s1	4.0	-7.3	8.0	-46.6	x	x
CCOC(=O)C1CCN(CC(=O)c2c(C)[nH]c3cc(C)ccc23)CC1	-2.8	-4.2	4.6	-11.1	x	x
O=C(C1CCCN1S(=O)(=O)c1cccc2cccnc12)N1CCN(c2ccccc2)CC1 (stereo unspecified)	-0.8	-0.8	-0.6	-15.6	x	x
CCc1nc2ccc(C(=O)N(C)Cc3ccccc3)cn2c1N(C)CCCc1ccccc1	x	10.1	24.4	x	x	x
Cc1ccc(-c2csc(NC(=O)c3cccc([N+](=O)[O-])c3C(=O)O)n2)cc1	10.1	-3.2	-8.9	-20.9	x	x
COc1ccccc1-c1n[nH]c(=S)o1	3.6	47.6*	22.3	-13.6	47.9*	-1.1
O=C(NCc1ccc2c(c1)OCO2)c1ccc(N2CCCCCC2)c([N+](=O)[O-])c1	-3.6	-7.8	0.8	-16.0	x	x
C=CCOC(=O)C1=C(C)NC(SCC(=O)N(CC)CC)=C(C#N)C1c1ccccc1 (stereo unspecified)	2.8	28.9*	13.6	-1.7	35.4*	8.4
CCCCC(=O)N(C)c1c(CC)nc2c(OCCC3CCCCC3)cccn12	x	13.1	27.2	x	x	x
